Reference: PubChem BioAssay
The source made the active and inactive calls.

Legend:
[1] = small molecules captured by biotinylated probe aFSTL3 – biochemical, small-molecule microarray, fluorescence 635/667, stem cell growth factor project, primary screen (AID 1064); conditions: higher = more signal;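 further: measures binding of the biotinylated anti-FSTL3 antibody to printed compounds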
[2] = binders from COS7 lysate, DM2A8 probe, primary screen, torsin A project, cell lysate, small-molecule microarray, fluorescence 635/667 (AID 1065); conditions: higher = more signal, COS7 lysate expressing mutant human TOR1A
[3] = small molecules captured by biotinylated probe aFGF2 – biochemical, small-molecule microarray, fluorescence 635/667, stem cell growth factor project, primary screen (AID 1067); conditions: higher = more signal;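 further: measures binding of biotinylated aFGF2 protein to printed compounds on slides; z-score merges feature fluorescence and signal-to-noise across triplicate slides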
[4] = small molecules captured by biotinylated probe aFGF10 – biochemical, small-molecule microarray, fluorescence 635/667, stem cell growth factor project, primary screen (AID 1071); conditions: higher = more signal;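 further: score merges 667 nm spot intensity and signal to noise from triplicate slides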
[5] = molecular target: Neurogenic locus notch homolog protein 2 (Homo sapiens) (UniProt Q04721); experiment: small molecules binding Notch2 protein – biochemical, small-molecule microarray, 635 nm fluorescence, stem cell growth factors, primary screen (AID 1073); conditions: higher = more signal
Chain of Neurogenic locus notch homolog protein 2 (Homo sapiens) (Q04721 whole entry, looked up, canonical isoform): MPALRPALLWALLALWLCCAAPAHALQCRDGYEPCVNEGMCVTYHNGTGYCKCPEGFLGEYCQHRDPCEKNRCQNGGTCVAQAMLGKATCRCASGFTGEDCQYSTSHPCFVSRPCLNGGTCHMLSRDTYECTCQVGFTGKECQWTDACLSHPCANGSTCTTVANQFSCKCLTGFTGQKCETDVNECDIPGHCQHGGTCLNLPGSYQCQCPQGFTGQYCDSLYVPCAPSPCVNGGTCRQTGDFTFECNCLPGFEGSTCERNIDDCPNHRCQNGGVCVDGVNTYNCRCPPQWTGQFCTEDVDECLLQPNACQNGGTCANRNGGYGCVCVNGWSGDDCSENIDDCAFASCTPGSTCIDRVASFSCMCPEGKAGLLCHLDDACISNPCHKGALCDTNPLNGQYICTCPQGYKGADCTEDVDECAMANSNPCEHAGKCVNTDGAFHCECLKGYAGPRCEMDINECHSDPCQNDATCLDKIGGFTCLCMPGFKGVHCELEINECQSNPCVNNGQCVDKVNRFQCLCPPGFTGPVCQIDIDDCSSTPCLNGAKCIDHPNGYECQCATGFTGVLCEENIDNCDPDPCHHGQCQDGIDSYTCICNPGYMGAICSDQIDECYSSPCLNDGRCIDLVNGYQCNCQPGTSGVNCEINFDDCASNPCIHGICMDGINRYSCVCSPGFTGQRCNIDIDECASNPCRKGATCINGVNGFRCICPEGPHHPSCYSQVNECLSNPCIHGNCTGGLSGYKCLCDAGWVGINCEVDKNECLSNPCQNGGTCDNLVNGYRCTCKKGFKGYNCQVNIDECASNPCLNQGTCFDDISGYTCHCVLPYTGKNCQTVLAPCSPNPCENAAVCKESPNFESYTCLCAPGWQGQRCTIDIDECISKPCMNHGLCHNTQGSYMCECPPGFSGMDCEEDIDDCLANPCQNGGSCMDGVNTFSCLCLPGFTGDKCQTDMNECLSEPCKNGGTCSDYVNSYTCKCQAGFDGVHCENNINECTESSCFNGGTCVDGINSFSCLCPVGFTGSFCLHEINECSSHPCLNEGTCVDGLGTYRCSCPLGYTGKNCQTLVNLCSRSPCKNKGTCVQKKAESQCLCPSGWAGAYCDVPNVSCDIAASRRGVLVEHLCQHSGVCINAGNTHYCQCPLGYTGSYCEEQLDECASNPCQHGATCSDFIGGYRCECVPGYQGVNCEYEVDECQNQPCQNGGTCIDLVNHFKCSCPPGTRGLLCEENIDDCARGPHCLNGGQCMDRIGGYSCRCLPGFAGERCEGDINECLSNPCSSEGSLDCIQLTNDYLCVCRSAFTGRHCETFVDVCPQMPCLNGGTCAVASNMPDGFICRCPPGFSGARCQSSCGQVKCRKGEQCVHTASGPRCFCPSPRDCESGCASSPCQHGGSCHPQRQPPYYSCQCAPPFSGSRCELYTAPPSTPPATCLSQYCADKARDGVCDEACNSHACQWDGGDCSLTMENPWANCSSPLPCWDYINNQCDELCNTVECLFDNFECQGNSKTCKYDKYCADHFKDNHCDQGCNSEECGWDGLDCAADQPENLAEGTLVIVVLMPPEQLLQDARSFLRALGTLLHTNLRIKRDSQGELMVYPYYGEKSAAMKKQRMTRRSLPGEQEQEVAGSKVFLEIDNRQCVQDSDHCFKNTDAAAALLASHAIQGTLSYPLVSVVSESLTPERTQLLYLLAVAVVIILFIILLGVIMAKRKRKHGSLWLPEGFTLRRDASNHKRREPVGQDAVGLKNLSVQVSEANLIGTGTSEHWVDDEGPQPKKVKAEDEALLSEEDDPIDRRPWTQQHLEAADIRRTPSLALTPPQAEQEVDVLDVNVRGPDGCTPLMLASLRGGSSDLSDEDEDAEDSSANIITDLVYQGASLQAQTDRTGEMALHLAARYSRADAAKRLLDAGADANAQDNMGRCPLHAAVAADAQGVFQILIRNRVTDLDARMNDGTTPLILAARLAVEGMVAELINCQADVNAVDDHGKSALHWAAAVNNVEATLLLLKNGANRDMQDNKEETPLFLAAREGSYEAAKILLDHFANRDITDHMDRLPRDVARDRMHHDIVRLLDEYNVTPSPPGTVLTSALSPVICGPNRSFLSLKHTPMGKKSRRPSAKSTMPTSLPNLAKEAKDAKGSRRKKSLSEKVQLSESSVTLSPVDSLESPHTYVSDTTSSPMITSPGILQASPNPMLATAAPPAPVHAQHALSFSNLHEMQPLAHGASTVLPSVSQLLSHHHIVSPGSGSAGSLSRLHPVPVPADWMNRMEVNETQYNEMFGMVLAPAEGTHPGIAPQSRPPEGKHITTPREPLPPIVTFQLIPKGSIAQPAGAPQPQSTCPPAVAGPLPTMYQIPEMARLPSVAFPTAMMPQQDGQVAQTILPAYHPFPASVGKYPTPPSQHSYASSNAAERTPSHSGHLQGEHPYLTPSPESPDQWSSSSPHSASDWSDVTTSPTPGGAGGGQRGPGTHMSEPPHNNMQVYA

[6] = molecular target: Pro-neuregulin-1, membrane-bound isoform (Homo sapiens) (UniProt Q02297); experiment: small molecules binding neuregulin-1 protein – biochemical, small-molecule microarray, fluorescence 635/667, psychiatric disease protein project, primary screen (AID 1075); conditions: NRG1 binding, 635 nm fluorescence, higher = more signal;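 further: score combines 667 nm spot fluorescence with signal to noise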
Chain of Pro-neuregulin-1, membrane-bound isoform (Homo sapiens) (Q02297 whole entry, looked up, the tested form may be a part, canonical isoform): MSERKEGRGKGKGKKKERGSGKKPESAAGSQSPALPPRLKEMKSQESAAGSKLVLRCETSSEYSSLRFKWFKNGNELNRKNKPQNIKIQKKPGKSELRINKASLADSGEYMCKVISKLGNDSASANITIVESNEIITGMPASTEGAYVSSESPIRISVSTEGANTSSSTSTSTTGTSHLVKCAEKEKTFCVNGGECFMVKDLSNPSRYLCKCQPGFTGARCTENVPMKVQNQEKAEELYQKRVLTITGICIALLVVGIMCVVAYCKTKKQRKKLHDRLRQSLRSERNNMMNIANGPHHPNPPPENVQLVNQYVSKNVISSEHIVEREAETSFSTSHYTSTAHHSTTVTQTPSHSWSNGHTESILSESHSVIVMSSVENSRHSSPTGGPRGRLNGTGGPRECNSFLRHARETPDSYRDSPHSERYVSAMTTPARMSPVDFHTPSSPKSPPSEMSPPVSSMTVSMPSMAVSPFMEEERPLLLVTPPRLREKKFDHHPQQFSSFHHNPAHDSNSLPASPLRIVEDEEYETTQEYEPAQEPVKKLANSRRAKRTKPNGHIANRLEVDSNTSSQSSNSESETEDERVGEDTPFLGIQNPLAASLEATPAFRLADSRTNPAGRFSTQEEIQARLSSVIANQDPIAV

[7] = system: Neuregulin-1 EGF-like domain; experiment: small molecules binding NRG1 EGF domain – biochemical, small-molecule microarray, 635 nm fluorescence, primary screen (AID 1081); conditions: higher = more signal;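 further: binding of the protein to compounds printed on small-molecule microarray slides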
[8] = FRG1 expression reporter modulators in myotubes – cell-based, C2C12 myotubes, firefly/Renilla luciferase, luminescence, FRG1 inhibition for FSHD, primary screen (AID 1084); conditions: FRG1 promoter luciferase, higher = more signal, called active from +8 up or from −8 down
[9] = small molecules captured by biotinylated probe aFST – biochemical, small-molecule microarray, fluorescence 635/667, stem cell growth factor project, primary screen (AID 1086); conditions: higher = more signal;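 further: score merges 667 nm fluorescence with signal-to-noise of each printed compound spot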
[10] = binders of probe aHhip on microarray, primary screen, stem cell growth factor project, biochemical, small-molecule microarray, fluorescence 635/667 (AID 1087); conditions: higher = more signal;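 further: score merges spot fluorescence at 667nm with spot signal to noise ratio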
[11] = system: PRMT1 (protein arginine N-methyltransferase 1); experiment: small molecules binding arginine methyltransferase PRMT1 – biochemical, small-molecule microarray, 635 nm fluorescence, primary screen (AID 1088); conditions: higher = more signal;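 further: binding of Prmt1 protein to compounds spotted on small-molecule microarray slides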
[12] = growth effects on S. cerevisiae YJM789 – YJM789 clinical isolate, OD600, 24 h, basal, primary screen (AID 1089); conditions: higher = more signal, called active from +8 up or from −8 down;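 further: growth of clinical yeast isolate S. cerevisiae YJM 789 seeded 1000 cells per well; test concentration not given here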
[13] = S. pombe growth modifiers, basal conditions – strain 972, OD600, 24 h, no modulator, primary screen (AID 1090);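 further: basal condition with compound alone and no growth modifier present; test concentration not given here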; conditions: S. pombe 972 growth, higher = more signal, called active from +8 up or from −8 down
[14] = budding yeast growth modifiers under rapamycin – strain BY4716, OD600, 96 h, primary screen (AID 1091); further: test concentration not given here; conditions: S. cerevisiae BY4716 + rapamycin, higher = more signal, called active from +8 up or from −8 down
[15] = molecular target: Torsin-1A-interacting protein 2 (Homo sapiens) (UniProt Q8NFQ8); experiment: small molecules binding lysate-expressed LULL1 – cell lysate, human LULL1 lysate, 635/667 nm fluorescence, primary screen (AID 1092); conditions: small-molecule microarray, hLULL1 lysate binding, 635 nm fluorescence; higher = more signal;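 further: probe is lysate of COS7 cells overexpressing human LULL1; score merges per-feature 667 nm fluorescence with signal-to-noise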
Chain of Torsin-1A-interacting protein 2 (Homo sapiens) (Q8NFQ8 whole entry, looked up): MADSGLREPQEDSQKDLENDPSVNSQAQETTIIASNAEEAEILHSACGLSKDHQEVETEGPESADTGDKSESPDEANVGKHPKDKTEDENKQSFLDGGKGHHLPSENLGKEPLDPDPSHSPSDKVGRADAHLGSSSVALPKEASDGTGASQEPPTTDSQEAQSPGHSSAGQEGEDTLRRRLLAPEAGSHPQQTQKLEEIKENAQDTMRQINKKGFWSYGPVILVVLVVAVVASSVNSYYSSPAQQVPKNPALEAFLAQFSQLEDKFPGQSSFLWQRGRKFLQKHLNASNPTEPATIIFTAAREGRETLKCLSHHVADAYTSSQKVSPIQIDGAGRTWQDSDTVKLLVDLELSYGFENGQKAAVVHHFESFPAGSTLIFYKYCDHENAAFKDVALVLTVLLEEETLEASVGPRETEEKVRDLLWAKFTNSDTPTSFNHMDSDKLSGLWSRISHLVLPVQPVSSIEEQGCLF

[16] = optical density change of DRC41 E. coli – strain DRC41, OD650, 24 h, E. coli filamentation project, primary screen (AID 1093);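 further: MC1000 strain lacking acrAB efflux and sulA so SOS filamentation is blocked; test concentration not given here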; conditions: E. coli DRC41 growth, higher = more signal, called active from +8 up or from −8 down
[17] = probe aLefty2 binding to arrayed compounds – biochemical, biotinylated probe, 635/667 nm fluorescence, primary screen (AID 1094); conditions: small-molecule microarray, higher = more signal;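 further: score merges spot fluorescence near 667 nm with spot signal-to-noise ratio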
[18] = system: Noggin (protein binding on small-molecule microarray); experiment: small molecules binding Noggin protein – biochemical, 635/667 nm fluorescence, primary screen (AID 1095); conditions: 635 nm fluorescence, higher = more signal;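 further: score merges 667 nm feature fluorescence with signal to noise over triplicate slides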
[19] = molecular target: Neurogenic locus notch homolog protein 3 (Homo sapiens) (UniProt Q9UM47); experiment: small molecules binding NOTCH3 protein – biochemical, 635/667 nm fluorescence, primary screen (AID 1096); conditions: small-molecule microarray, 635 nm fluorescence, higher = more signal
[20] = probe aEGFR binding to arrayed compounds – biochemical, biotinylated probe, 635/667 nm fluorescence, primary screen (AID 1097); conditions: small-molecule microarray, higher = more signal;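 further: probe is a biotinylated anti-EGFR antibody binding compounds printed on slides; score combines fluorescence near 667 nm and signal to noise of each spot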

SMILES | composite z-score [1] | composite z-score [2] | composite z-score [3] | composite z-score [4] | composite z-score [5] | composite z-score [6] | composite z-score [7] | z-score [8] | composite z-score [9] | composite z-score [10] | composite z-score [11] | z-score [12] | z-score [13] | z-score [14] | composite z-score [15] | z-score [16] | composite z-score [17] | composite z-score [18] | composite z-score [19] | composite z-score [20]
COCCCNC(=O)[C@@H]1c2ccccc2C(=O)N(C2CCCCC2)[C@H]1c1ccc(CO)cc1 | 0.503 | -0.763 | -0.105 | -0.564 | -1.03 | 1.2 | 1.45 | -0.108 (inactive) | -0.341 | -0.236 | -0.158 | -0.0916 (inactive) | -0.769 (inactive) | -0.285 (inactive) | 2.86 | 0.216 (inactive) | -0.018 | -0.597 | -0.47 | -0.257
CC(=O)c1ccc(C(O)C2C=CC3C(=O)NC(=O)C3N2Nc2ccc(Cl)cc2Cl)cc1 (stereo not given) | 0.863 | 0.37 | 0.045 | 0.606 | 1.01 | 1.72 | 0.669 | 1.12 (inactive) | 0.462 | -0.106 | -0.002 | 0.727 (inactive) | 0.973 (inactive) | 1.14 (inactive) | 3 | -1.08 (inactive) | 0.0277 | -0.742 | 0.424 | -0.0828
C=C(CCCC)/C(=C/C[C@H](OC(C)=O)c1cccc(OCCO)c1)c1cc(C(=O)OC)ccc1OC | 0.0336 | -0.325 | -0.0852 | -0.0418 | -0.393 | -0.578 | 0.131 | -0.502 (inactive) | -0.221 | -0.201 | 0.326 | 0.117 (inactive) | -0.602 (inactive) | -0.894 (inactive) | 0.628 | 1.01 (inactive) | -0.101 | 1.04 | 0.195 | -0.154
NC(=O)[C@@]1(CCS(=O)(=O)c2ccccc2)COC(c2ccc(OCCCO)cc2)=N1 | 0.615 | 0.0735 | 0.0777 | 0.0833 | 0.963 | 1.78 | 0.832 | -0.429 (inactive) | 0.194 | -0.112 | -0.617 | -0.0133 (inactive) | -0.213 (inactive) | 0.0084 (inactive) | 1.28 | 0.817 (inactive) | 0.158 | -0.0167 | -0.57 | -0.0826
CCCCNC(=O)c1ccc(C#C[Si](C)(C)C)c(OC(C)=O)c1 | -0.175 | 0.293 | -0.0718 | 0.112 | 0.277 | -0.166 | 0.103 | 1.87 (inactive) | -0.0501 | -0.0726 | 0.305 | 0.453 (inactive) | -2.02 (inactive) | -0.973 (inactive) | -0.092 | 1.54 (inactive) | -0.0926 | 0.309 | -0.174 | -0.096
CCCCC(=C=CC[C@@H](O)c1cccc(OCCO)c1)CCO | -0.219 | -0.555 | -0.057 | 0.601 | -0.277 | -0.0951 | 0.345 | -0.225 (inactive) | 0.0204 | -0.128 | 0.468 | 0.633 (inactive) | 0.111 (inactive) | -0.238 (inactive) | 0.111 | 0.863 (inactive) | -0.179 | -0.0301 | 0.098 | -0.152
